Results on 14 compounds are retold here after PubChem BioAssay.

Calls of active or inactive are those of the source.

Experiment [1] in a line: compounds binding Alexa647 anti-His antibody – biochemical, small-molecule microarray, 635 nm fluorescence, artefact control for SMM control protein annotation, primary screen (AID 1128).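 Note: score merges feature fluorescence with signal-to-noise for each printed compound spot.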 The settings on record: higher = more signal.
For experiment [2], the system named is Human papillomavirus type 1a E7 protein (residues 1-88). Briefly: HPV1a E7 small-molecule binders, primary screen, biochemical, small-molecule microarray, residues 1-88, 635 nm (AID 1129). The following applies: small-molecule microarray binding, fluorescence 635 nm; higher = more signal.
Experiment [3] addresses Focal adhesion kinase 1 (Homo sapiens) (UniProt Q05397). Kind of experiment: PTK2 protein binding on printed compound slides – biochemical, small-molecule microarray, 635/667 nm fluorescence, BSA, DTT, primary screen (AID 1130).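 Note: composite of spot emission at 667 nm and signal to noise over triplicate slides.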 The following applies: 635 nm fluorescence, higher = more signal.
Experiment [4] has as its system Fibrinogen (Alexa647-labelled). Kind of experiment: Alexa647-fibrinogen binding to printed small molecules – biochemical, small-molecule microarray, 635/667 nm fluorescence, artefact control for SMM control-protein annotation, profiling panel (AID 1131).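 Note: z-score merges 667 nm fluorescence with per-spot signal-to-noise over triplicate slides.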 The settings on record: fibrinogen-A647 binding fluorescence, higher = more signal.
For experiment [5], the target named is Follistatin (Homo sapiens) (UniProt P19883). Kind of experiment: FST protein binding to printed compounds – biochemical, small-molecule microarray, 635/667 nm fluorescence, primary screen (AID 1132). The settings on record: 635 nm fluorescence, higher = more signal.
The target of experiment [6] is Fibroblast growth factor 2 (Homo sapiens) (UniProt P09038). Briefly: basic fibroblast growth factor binding to printed compounds – biochemical, small-molecule microarray, 635/667 nm fluorescence, primary screen (AID 1133). The following applies: FGF2, fluorescence 635/667, higher = more signal.
A short description of experiment [7]: JC-1 mitochondrial potential readout, lung cancer cells – cell-based, A549, JC-1 fluorescence, basal, 24 h, 100 nL, profiling panel (AID 1138).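 Note: A549 lung adenocarcinoma cells under basal conditions with no added stimulus; test concentration not given here.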 The settings on record: higher = more signal.
Experiment [8] deals with Lefty1. Kind of experiment: Lefty1 protein binding to printed compounds – biochemical, small-molecule microarray, 635/667 nm fluorescence, primary screen (AID 1139). The following applies: fluorescence 635/667, higher = more signal.
For experiment [9], the system named is wheat germ agglutinin (Triticum aestivum), Alexa647-labelled. Briefly: Alexa647-WGA lectin binding to printed small molecules – biochemical, small-molecule microarray, 635/667 nm fluorescence, artefact control for SMM control-protein annotation, profiling panel (AID 1140).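 Note: score merges 667 nm feature emission with signal to noise over triplicate slides.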 The following applies: WGA-A647 binding, 635 nm fluorescence, higher = more signal.
The target in experiment [10] is Luciferin 4-monooxygenase (Photinus pyralis) (UniProt P08659). Briefly: inhibition of purified Photinus pyralis luciferase – biochemical, luminescence, purified enzyme, 2006 set, primary screen (AID 1141).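 Note: cell-free assay with purified firefly luciferase at 100 ng per well in PBS; test concentration not given here.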 The settings on record: purified firefly luciferase, SteadyGlo luminescence, 30 min; higher = more signal, called active from +8 up or from −8 down.
Luciferin 4-monooxygenase (Photinus pyralis), sequence (P08659 whole entry, looked up): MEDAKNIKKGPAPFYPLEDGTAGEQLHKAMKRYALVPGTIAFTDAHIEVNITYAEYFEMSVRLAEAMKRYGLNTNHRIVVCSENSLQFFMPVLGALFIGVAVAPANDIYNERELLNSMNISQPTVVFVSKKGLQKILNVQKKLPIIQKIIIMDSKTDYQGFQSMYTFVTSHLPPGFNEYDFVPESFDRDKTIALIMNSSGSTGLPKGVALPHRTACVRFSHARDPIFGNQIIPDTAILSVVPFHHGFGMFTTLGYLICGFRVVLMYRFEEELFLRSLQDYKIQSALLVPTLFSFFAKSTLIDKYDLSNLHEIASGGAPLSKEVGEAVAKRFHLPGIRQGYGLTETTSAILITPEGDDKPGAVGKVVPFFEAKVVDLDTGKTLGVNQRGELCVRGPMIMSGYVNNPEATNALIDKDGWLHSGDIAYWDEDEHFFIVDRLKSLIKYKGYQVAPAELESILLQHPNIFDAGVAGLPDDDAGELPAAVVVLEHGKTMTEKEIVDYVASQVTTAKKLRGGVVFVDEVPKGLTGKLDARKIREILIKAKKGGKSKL

Follistatin (Homo sapiens), sequence (P19883 whole entry, looked up): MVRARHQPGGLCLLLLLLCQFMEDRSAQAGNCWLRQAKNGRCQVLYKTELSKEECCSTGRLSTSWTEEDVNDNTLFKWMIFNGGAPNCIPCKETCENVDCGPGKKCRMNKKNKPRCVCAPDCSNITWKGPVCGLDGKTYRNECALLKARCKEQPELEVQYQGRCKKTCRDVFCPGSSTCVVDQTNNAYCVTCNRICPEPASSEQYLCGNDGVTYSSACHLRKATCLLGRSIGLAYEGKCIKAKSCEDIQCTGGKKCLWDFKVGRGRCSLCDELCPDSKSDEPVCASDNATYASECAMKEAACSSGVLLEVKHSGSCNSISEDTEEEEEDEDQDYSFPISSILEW
Focal adhesion kinase 1 (Homo sapiens), sequence (Q05397 whole entry, looked up): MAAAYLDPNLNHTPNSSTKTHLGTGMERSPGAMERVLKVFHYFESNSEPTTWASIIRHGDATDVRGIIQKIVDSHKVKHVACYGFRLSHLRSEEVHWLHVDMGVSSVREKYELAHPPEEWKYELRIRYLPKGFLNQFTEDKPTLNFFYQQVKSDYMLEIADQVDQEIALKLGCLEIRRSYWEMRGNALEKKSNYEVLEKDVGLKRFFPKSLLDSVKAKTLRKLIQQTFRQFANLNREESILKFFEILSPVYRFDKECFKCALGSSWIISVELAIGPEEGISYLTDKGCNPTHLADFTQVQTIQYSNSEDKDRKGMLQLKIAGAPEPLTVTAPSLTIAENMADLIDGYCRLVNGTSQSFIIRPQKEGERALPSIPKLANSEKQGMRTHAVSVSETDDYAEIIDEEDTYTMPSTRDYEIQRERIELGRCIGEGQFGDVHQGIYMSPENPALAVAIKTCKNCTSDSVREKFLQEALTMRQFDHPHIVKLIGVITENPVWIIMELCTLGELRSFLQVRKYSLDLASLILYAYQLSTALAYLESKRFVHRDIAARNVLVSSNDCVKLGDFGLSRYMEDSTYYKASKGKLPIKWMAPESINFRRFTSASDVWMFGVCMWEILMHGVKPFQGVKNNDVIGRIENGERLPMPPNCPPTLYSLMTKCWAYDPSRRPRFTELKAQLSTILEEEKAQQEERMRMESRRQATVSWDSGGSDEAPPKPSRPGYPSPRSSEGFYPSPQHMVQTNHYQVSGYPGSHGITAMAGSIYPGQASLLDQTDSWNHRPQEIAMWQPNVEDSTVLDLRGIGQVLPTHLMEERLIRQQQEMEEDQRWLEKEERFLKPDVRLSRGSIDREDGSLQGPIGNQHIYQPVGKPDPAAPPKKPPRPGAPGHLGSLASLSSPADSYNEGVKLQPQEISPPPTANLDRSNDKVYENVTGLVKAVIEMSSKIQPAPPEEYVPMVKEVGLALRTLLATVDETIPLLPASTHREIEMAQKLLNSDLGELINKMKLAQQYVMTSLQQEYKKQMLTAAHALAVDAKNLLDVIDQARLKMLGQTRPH
Fibroblast growth factor 2 (Homo sapiens), sequence (P09038 whole entry, looked up): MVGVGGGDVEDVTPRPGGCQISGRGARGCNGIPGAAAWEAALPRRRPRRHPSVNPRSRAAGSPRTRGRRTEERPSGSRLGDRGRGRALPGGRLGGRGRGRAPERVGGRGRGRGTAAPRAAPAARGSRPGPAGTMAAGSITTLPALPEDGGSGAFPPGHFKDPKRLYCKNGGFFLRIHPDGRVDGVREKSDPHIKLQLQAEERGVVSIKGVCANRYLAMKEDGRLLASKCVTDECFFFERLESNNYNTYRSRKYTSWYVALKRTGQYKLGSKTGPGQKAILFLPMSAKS

Turning to `C#CCOc1ccc(C[C@@H](C(=O)OC)N(CC#C)[C@@H](/C=C/C2CC2)[C@H](O)Cc2ccccc2)cc1`, the composite z-score in [1] is 0.135; in experiment [2] it was -0.438; in experiment [3], 0.0472; in experiment [4], -0.651; in experiment [5], 0.24; in experiment [6], -0.768. Moreover, the composite z-score in experiment [8] was 0.22; in experiment [9], -1.34. In addition, the figures for the z-score in experiment [7] and in experiment [10] were 2.32 and -0.497 (inactive), respectively.
On to `C=CCC(OC(C)=O)[C@@H]1[C@@H](N(Cc2cc3ccccc3o2)C(=O)Cc2ccc(OC)cc2)c2cc(OCCCO)ccc2N1C(=O)c1ccc2ccccc2c1` (stereo not given in full), for which the composite z-score in experiment [1] is 0.19; in [2], -0.491; in [3], 0.115; in experiment [4] it was -1.19; in experiment [5], 0.2; in [6], -0.568. Moreover, the composite z-score amounted to 0.128 in experiment [8] and 0.757 in experiment [9]. Moreover, the z-score in experiment [7] was -0.319; in experiment [10], 0.148 (inactive).
Take `O=C1NC(=O)C2C1C=CC(C(O)c1ccc(-c3ccccc3)s1)N2Nc1ccc(Cl)cc1Cl` (stereo not given): the composite z-score was 0.752 in experiment [1]; 1.11 in experiment [2]; 1.06 in experiment [3]; 0.934 in experiment [4]; 0.833 in [5]; -0.91 in [6]. The figures for the composite z-score in experiment [8] and in [9] were 0.127 and 0.865, respectively. Further, the z-score in experiment [7] was -0.536; in experiment [10], -0.289 (inactive).
For `O=c1cccc(-c2ccccc2Cl)o1`, the composite z-score in [1] is 0.0166; in experiment [2], 0.461; in experiment [3] it was 0.678; in experiment [4], -0.0231; in experiment [5], 0.0968; in experiment [6], -0.488. In addition, the composite z-score in experiment [8] was 0.0182; in experiment [9], -0.0467. Besides, the z-score in experiment [7] is -0.556; in [10], 0.294 (inactive).
With `C=C(CCCC)/C(=C/C[C@@H](OC(C)=O)c1cccc(OCCO)c1)c1cnc2ccccc2c1`, the composite z-score in experiment [1] is 1.35; in experiment [2] it was 0.157; in experiment [3] it was -0.0542; in experiment [4], 0.0837; in experiment [5] it was 1.4; in experiment [6] it was 1.18. The composite z-score in experiment [8] was 1.37; in experiment [9], 0.978. Also, the z-score in experiment [7] is 0.908; in experiment [10], -0.245 (inactive).
For `CCOC(=O)C1=C[C@@H](C(C)C)N(S(=O)(=O)c2ccc(C)cc2)[C@H]1c1ccccc1F`, the composite z-score in experiment [1] was 0.654; in [2] it was 1.2; in experiment [3], -0.0031; in experiment [4], 1.02; in experiment [5] it was 0.96; in experiment [6] it was 0.307. Further, the composite z-score in experiment [8] is 0.187; in experiment [9] it was 0.927. The z-score is 2.33 in experiment [7] and 1.82 (inactive) in experiment [10].
As to `CC(=O)NCCCC[C@@H]1NC(=O)[C@H]2C[C@@H](C(=O)NCCCCCNC(=O)CS)[C@@H](c3ccc(O)cc3)N2C1=O`, the composite z-score in [1] was 2.12; in [2], -0.15; in experiment [3], 0.167; in [4] it was -0.355; in experiment [5] it was 0.769; in [6], 0.424. Further, the composite z-score in [8] was -0.272; in [9], -0.0796. Besides, the z-score was 0.139 in experiment [7] and -2.56 (inactive) in experiment [10].
As for `O=C1OCC=C[C@H]2OC34C=CCN(Cn5nnc6ccccc65)C(=O)[C@H]3N(CCCCCO)C(=O)[C@@H]4[C@@H]12` (stereo not given in full), the composite z-score in [1] was 0.181; in [2] it was -0.185; in experiment [3], -0.34; in experiment [4] it was -0.566; in experiment [5] it was -0.997; in [6] it was -0.846. In addition, the composite z-score is -0.992 in experiment [8] and 1.25 in experiment [9]. Further, the z-score in experiment [7] was -1.47; in experiment [10] it was 0.365 (inactive).
With `Cc1ccc(S[C@]2(C(=O)NCC(C)C)CC(=O)N(Cc3cc(C(F)(F)F)cc(C(F)(F)F)c3)[C@@H]2c2ccc(CO)cc2)cc1`, the composite z-score is 0.63 in [1]; -0.8 in [2]; -0.261 in [3]; -0.529 in experiment [4]; -0.0643 in [5]; -0.205 in [6]. Moreover, the composite z-score is -0.866 in experiment [8] and -0.262 in experiment [9]. For the same compound, the z-score in experiment [7] was -0.587; in [10], 0.111 (inactive).
Regarding `O=C1C2C=CC(C(O)C=Cc3ccc([N+](=O)[O-])cc3)N(n3cnnc3)C2C(=O)N1Cc1ccccc1` (stereo not given), the composite z-score in experiment [1] was 1.88; in experiment [2], 1.06; in experiment [3] it was 0.376; in [4] it was 0.699; in [5] it was 1.16; in experiment [6], -0.0745. Moreover, the figures for the composite z-score in experiment [8] and in experiment [9] were -0.0293 and 0.941, respectively. For the same compound, the values for the z-score in [7] and in experiment [10] were -0.772 and 0.872 (inactive), respectively.
Consider `CN1C(=O)C2C=CC(C(O)c3ccc(F)cc3)N(N(c3ccccc3)c3ccccc3)C2C1=O` (stereo not given), for which the composite z-score was 0.202 in experiment [1]; 0.619 in experiment [2]; 0.0202 in experiment [3]; -1.13 in [4]; 0.605 in experiment [5]; -0.615 in experiment [6]. Besides, the composite z-score in experiment [8] is -0.128; in experiment [9] it was 0.296. Further, the z-score in experiment [7] is 0.351; in experiment [10], 0.0492 (inactive).
On to `O=C1C2C=CC(C(O)c3ccc4c(c3)OCO4)N(Nc3ccc([N+](=O)[O-])cc3)C2C(=O)N1c1ccccc1` (stereo not given), for which the composite z-score was 1.29 in experiment [1]; 0.978 in [2]; -0.0123 in experiment [3]; 0.293 in experiment [4]; 0.225 in experiment [5]; -0.0036 in [6]. The composite z-score in experiment [8] was 0.313; in [9], 0.0897. Also, the z-score in experiment [7] was -0.35; in experiment [10], 0.382 (inactive).
For `COc1ccc([Si](C)(C)[C@H]2[C@H](CC(=O)N3CCC[C@H]3CO)O[C@@]3(C(=O)N(Cc4cccc(N5CCOC5=O)c4)c4ccccc43)[C@@H]2C)cc1`, the composite z-score in experiment [1] was found to be 1.3; in experiment [2], 0.883; in experiment [3], 0.266; in experiment [4], 0.405; in [5], 1.42; in experiment [6], 1.64. Moreover, the composite z-score in experiment [8] turned out to be 1.47; in [9], 0.149. Moreover, the z-score in experiment [7] is 1.1; in [10], 0.526 (inactive).
For the compound `COc1cc2c(cc1OC)CN(C(=O)[C@H]1[C@@H]3C(=O)O[C@@H](c4ccccc4)[C@@H](c4ccccc4)N3[C@@H](c3ccccc3OCCO)[C@]13C(=O)Nc1ccc(C#CCCO)cc13)CC2`, the composite z-score in [1] was determined as 1.1; in experiment [2], 1.2; in experiment [3], 0.612; in experiment [4], 0.871; in experiment [5] it was 1.18; in experiment [6], 1.65. Moreover, the results for the composite z-score in experiment [8] and in experiment [9] were 1.13 and 0.524, respectively. Moreover, the values for the z-score in experiment [7] and in [10] were -0.486 and -0.255 (inactive), respectively.
